Measurements published in the antibiotic and cytotoxicity screens of Wong et al. (2023).
About 3,300 (8.5%) of roughly 39,000 compounds were called active. What follows is part of a selection rich in actives, with near analogues and random picks from the rest.

These compounds were tested on HepG2 (assay: cytotoxicity call (relative viability < 0.9)). Conditions: 10 µM.

Row | SMILES | cytotoxicity call
1 | COCC(=O)N1C[C@@H](C)[C@H](OC)CN(C)C(=O)c2ccc(NC(=O)Nc3ccccc3)cc2OC[C@H]1C | inactive
2 | C[C@@H]1CN([C@H](C)CO)C(=O)c2cc(NC(=O)Nc3ccc(F)cc3)ccc2O[C@@H](C)CCCCO[C@H]1CN(C)S(=O)(=O)c1ccc(F)cc1 | active
3 | COc1ccc(NC(=O)Nc2cccc3c2O[C@@H](CN(C)Cc2ccc(-c4ccccc4)cc2)[C@@H](C)CN([C@H](C)CO)C3=O)cc1 | inactive
4 | NC[C@H]1OB(O)c2c(OCCCO)cccc21 | inactive
5 | C[C@H](CO)N1C[C@H](C)[C@@H](CN(C)C(=O)NC2CCCCC2)OCCCC[C@H](C)Oc2ccc(NC(=O)c3ccccc3)cc2C1=O | active
6 | COc1ccc(NC(=O)Nc2cccc3c2O[C@@H](CN(C)S(C)(=O)=O)[C@H](C)CN([C@H](C)CO)C3=O)cc1 | inactive
7 | O=C(C[C@H]1C[C@H]2c3cc(NS(=O)(=O)c4ccc(F)cc4)ccc3O[C@H]2[C@@H](CO)O1)NCc1ccc(Oc2ccccc2)cc1 | inactive
8 | C[C@@H]1CN([C@H](C)CO)C(=O)c2cccc(NC(=O)Nc3ccc(F)cc3)c2O[C@@H]1CN(C)Cc1ccc(Oc2ccccc2)cc1 | active
9 | CC(=O)c1ccc(S(=O)(=O)N2[C@@H]3CC[C@@H](C3)[C@H]2c2nc3cccc(OCc4ccc(F)cc4)c3[nH]2)cc1 | inactive
10 | COCCNC(=O)C[C@@H]1CC[C@H]2[C@@H](COC[C@H](O)CN2S(=O)(=O)c2ccccc2F)O1 | inactive
11 | C=CCN1C(=O)[C@]2(O[C@H](CCO)[C@@H]([Si](C)(C)c3ccc(OC)cc3)[C@@H]2C)c2cc(N3C(=O)c4cccc5cccc3c45)ccc21 | active
12 | CC(=O)Nc1ccc(CC(=O)O)cc1 | inactive
13 | C[C@@H]1CN([C@H](C)CO)C(=O)c2cc(C#Cc3ccccc3)cnc2O[C@H]1CN(C)C(=O)CCN1CCCCC1 | inactive
14 | CN1CCN(C(=O)C[C@H]2CC[C@H]3[C@@H](COC[C@H](O)CN3C(=O)C3CCOCC3)O2)CC1 | inactive
15 | COCC#Cc1ccc2c(c1)O[C@H](CN(C)C(=O)C1CCCCC1)[C@@H](C)CN([C@@H](C)CO)S2(=O)=O | inactive
16 | COc1ccc(NC(=O)Nc2ccc3c(c2)C(=O)N([C@@H](C)CO)C[C@H](C)[C@@H](CN(C)Cc2ccc(Cl)c(Cl)c2)O3)cc1 | inactive
17 | C[C@H](CO)N1C[C@H](C)[C@@H](CN(C)C(=O)Nc2ccccc2)Oc2cc(C#C[C@@H](C)O)ccc2S1(=O)=O | inactive
18 | COc1ccc(S(=O)(=O)N(C)C[C@H]2Oc3ccc(N(C)C)cc3CC(=O)N([C@H](C)CO)C[C@H]2C)cc1 | inactive
19 | C[C@@H]1CN([C@H](C)CO)C(=O)c2cccc(NS(=O)(=O)c3ccc(F)cc3)c2O[C@H]1CN(C)C(=O)Nc1cccc2ccccc12 | inactive
20 | C[C@@H]1CN([C@@H](C)CO)C(=O)c2cc(C#CC3(O)CCCC3)cnc2O[C@H]1CN(C)C(=O)Nc1ccc2c(c1)OCO2 | inactive
21 | C[C@H]1CCCCO[C@@H](CN(C)C(=O)Nc2ccc(C(F)(F)F)cc2)[C@@H](C)CN([C@@H](C)CO)C(=O)c2cc(NC(=O)Cc3ccccc3)ccc2O1 | inactive
22 | C[C@@H]1CN([C@@H](C)CO)S(=O)(=O)c2ccc(-c3cccnc3)cc2O[C@@H]1CN(C)CC1CCOCC1 | inactive

Row | SMILES | cytotoxicity call
23 | Cc1ccc(S(=O)(=O)Nc2ccc3c(c2)C(=O)N([C@@H](C)CO)C[C@@H](C)[C@H](CN(C)S(=O)(=O)c2ccc(F)cc2)O3)cc1 | inactive
24 | C[C@H](CO)N1C[C@H](C)[C@H](CN(C)C(=O)Nc2cccc3ccccc23)Oc2ccc(NC(=O)Cn3cnnn3)cc2CC1=O | inactive
25 | C[C@H](CO)N1C[C@H](C)[C@H](CN(C)Cc2ccccc2)Oc2ncc(-c3cccc(C(F)(F)F)c3)cc2C1=O | inactive
26 | C[C@@H]1CCCCO[C@H](CN(C)S(=O)(=O)c2ccc(F)cc2)[C@@H](C)CN([C@H](C)CO)C(=O)c2cc(NC(=O)Nc3ccc(F)cc3)ccc2O1 | inactive
27 | NCCCC[C@@H](N)C(=O)N[C@@H](Cc1ccc(O)cc1)C(=O)N[C@@H](CCCCN)C(=O)O | inactive
28 | CN1C(=O)c2cc(NS(=O)(=O)c3ccc(F)cc3)ccc2OC[C@H]2O[C@@H](CC(=O)Nc3cccc4ccccc34)CC[C@@H]21 | inactive
29 | CCC(C)C(=O)OC1CC(C)C=C2C=CC(C)C(CCC3CC(O)CC(=O)O3)C21 (stereo not given) | inactive
30 | COc1ccc([Si](C)(C)[C@@H]2[C@@H](CC(=O)N(CCO)Cc3ccccc3)O[C@]3(C(=O)N(Cc4cccc(N5CCC5=O)c4)c4ccccc43)[C@H]2C)cc1 | inactive
31 | C[C@H]1CN([C@@H](C)CO)C(=O)Cc2cc(NC(=O)Nc3ccc(C(F)(F)F)cc3)ccc2O[C@H]1CN(C)Cc1ccc(C(=O)O)cc1 | inactive
32 | COc1ccccc1CNC(=O)C[C@H]1C[C@@H]2c3cc(NC(=O)Nc4ccc(C(F)(F)F)cc4)ccc3O[C@@H]2[C@@H](CO)O1 | inactive
33 | C[C@@H]1CN([C@H](C)CO)C(=O)c2cc(NC(=O)Nc3ccc(F)cc3)ccc2O[C@@H]1CN(C)Cc1ccc(C(F)(F)F)cc1 | inactive
34 | Cc1ccc(S(=O)(=O)N(C)C[C@H]2Oc3ccc(NC(=O)Nc4ccc(C(F)(F)F)cc4)cc3C(=O)N([C@@H](C)CO)C[C@@H]2C)cc1 | inactive
35 | C[C@@H]1CCCCO[C@H](CN(C)C(=O)NC2CCCCC2)[C@@H](C)CN([C@H](C)CO)C(=O)c2cc(NC(=O)Nc3ccc(C(F)(F)F)cc3)ccc2O1 | inactive
36 | Nc1cc(N)nc(SCCC(=O)O)n1 | inactive
37 | COc1ccc(S(=O)(=O)N(C)C[C@H]2Oc3c(cccc3N(C)C)C(=O)N([C@@H](C)CO)C[C@@H]2C)cc1 | inactive
38 | C[C@@H]1CN([C@H](C)CO)C(=O)c2cc(-c3cccnc3)cnc2O[C@H]1CN(C)Cc1ccc(Oc2ccccc2)cc1 | inactive
39 | COC(=O)CC1C2(C)CC34OC5(C)OC6(C7C(=C(O)C(C)C)C(=O)OC(c8ccoc8)C7(C)C(OC(C)=O)C(OC(C)=O)C6(O5)C13C)C(OC(C)=O)C4(O)C2OC(=O)C(C)C (stereo not given) | inactive
40 | C[C@@H]1CN([C@H](C)CO)C(=O)c2cccc(NS(C)(=O)=O)c2O[C@@H]1CN(C)Cc1ccc(C(=O)Nc2ccccc2N)cc1 | inactive
41 | CC(=O)O[C@H]1C[C@@H]2CC[C@@H]3[C@H](CC[C@@]4(C)[C@H]3C[C@H]([N+]3(C)CCCCC3)[C@@H]4OC(C)=O)[C@@]2(C)C[C@@H]1N1CCCCC1 | inactive
42 | C[C@H]1CN([C@@H](C)CO)C(=O)c2cc(C#CCN(C)C)cnc2O[C@H]1CN(C)C(=O)c1ccc2c(c1)OCO2 | inactive
43 | C[C@H](CO)N1C[C@H](C)[C@H](CN(C)C(=O)Nc2ccc(C(F)(F)F)cc2)OCCCC[C@H](C)Oc2ccc(NC(=O)Nc3ccc4c(c3)OCO4)cc2C1=O | inactive
44 | CC=C(C)C(=O)O[C@H]1[C@H](OC(C)=O)[C@]2(CO)[C@H](O)C[C@]3(C)C(=CC[C@@H]4[C@@]5(C)CC[C@H](O[C@@H]6O[C@H](C(=O)O)[C@@H](O[C@@H]7O[C@H](CO)[C@@H](O)[C@H](O)[C@H]7O)[C@H](O)[C@H]6O[C@@H]6O[C@H](CO)[C@@H](O)[C@H](O)[C@H]6O)[C@](C)(CO)[C@@H]5CC[C@]43C)[C@@H]2CC1(C)C | active

Row | SMILES | cytotoxicity call
45 | CC(C)(C)OC(=O)Nc1cccc([C@@H]2CC(=O)N(C(=O)OCc3ccccc3)[C@@H]2C(=O)Nc2cccc3cccnc23)c1 | inactive
46 | C=CC[C@@H](CC(=O)N[C@H](CO)Cc1ccccc1)C(=O)N[C@H](COC(=O)[C@@H](CC=C)Cc1ccc(F)cc1)Cc1c[nH]c2ccccc12 | inactive
47 | CC(C)NC(=O)N(C)C[C@H]1OCCCC[C@@H](C)Oc2ccc(NC(=O)Nc3ccc(C(F)(F)F)cc3)cc2C(=O)N([C@H](C)CO)C[C@@H]1C | inactive
48 | C[C@H](CO)N1C[C@H](C)[C@H](CN(C)Cc2ccc3c(c2)OCO3)Oc2ccc(NC(=O)Nc3ccc(C(F)(F)F)cc3)cc2CC1=O | active
49 | Cc1cc(C(=O)Nc2cccc3c2O[C@@H](CN(C)C(=O)NC(C)C)[C@H](C)CN([C@H](C)CO)C3=O)n(C)n1 | inactive
50 | O=Cc1ccc[nH]1 | inactive
51 | C[C@@H]1CN([C@H](C)CO)C(=O)c2cccc(NC(=O)Nc3ccc(C(F)(F)F)cc3)c2O[C@@H]1CN(C)Cc1ccc(-c2ccccc2)cc1 | active
52 | Cn1cnc(CN)c1 | inactive
53 | O=C(CCCCC(=O)N/N=C/c1cc(I)cc(I)c1O)NO | inactive
54 | C[C@H]1CN([C@@H](C)CO)C(=O)c2c(c3ccccc3n2C)-c2ccccc2CO[C@@H]1CN(C)S(=O)(=O)c1ccc(Cl)cc1 | active
55 | COCC(=O)Nc1c(I)c(C(=O)NC[C@@H](O)CO)c(I)c(C(=O)N(C)C[C@@H](O)CO)c1I | inactive
56 | C[C@H]1CCCCO[C@H](CN(C)C)[C@@H](C)CN([C@@H](C)CO)C(=O)c2cc(NC(=O)Nc3cccc4ccccc34)ccc2O1 | inactive
57 | Cc1noc(C)c1S(=O)(=O)N(C)C[C@H]1Oc2ccc(NS(=O)(=O)c3ccccc3)cc2CC(=O)N([C@H](C)CO)C[C@H]1C | inactive
58 | C[C@H]1CN([C@@H](C)CO)C(=O)c2cc(NS(=O)(=O)c3cn(C)cn3)ccc2O[C@@H]1CN(C)CC1CCCCC1 | inactive
59 | CC(/C=C/C(=O)NO)=C\c1ccccc1OCc1cn(CC[C@@H]2OC(=O)[C@H](Cc3ccccc3)N3CC4=C[C@@H](C5CC5)n5c(=O)n(C)c(=O)n5[C@H]4[C@H]23)nn1 | inactive
60 | C[C@@H]1CN([C@@H](C)CO)C(=O)c2cccc(NS(=O)(=O)c3cccs3)c2O[C@@H]1CN(C)S(C)(=O)=O | inactive
61 | C[C@@H]1CN([C@H](C)CO)C(=O)Cc2cc(NC(=O)Nc3ccc(F)cc3)ccc2O[C@H]1CN(C)C(=O)Nc1cccc2ccccc12 | inactive
62 | O=C(C=Cc1ccc(O)cc1)c1ccccc1 | active
63 | C[C@@H]1CCCCO[C@H](CN(C)Cc2ccccc2)[C@@H](C)CN([C@@H](C)CO)C(=O)c2cc(NC(=O)NC3CCCCC3)ccc2O1 | active
64 | CO[C@@H]1[C@@H](O[C@@H]2O[C@H](C)[C@@H](O[C@H]3C[C@@](C)(O)[C@@H](OC(=O)CC(C)C)[C@H](C)O3)[C@H](N(C)C)[C@H]2O)[C@@H](CC=O)C[C@@H](C)[C@@H](O)/C=C/C=C/CC(C)OC(=O)C[C@H]1OC(C)=O (stereo not given in full) | active
65 | COc1ccc2c3c([nH]c2c1)[C@H](CO)N(C[C@]13CN(CCc2ccccc2)C1)C(=O)CN1CCOCC1 | inactive
